# Screens as filed in PubChem BioAssay.
# A selection: hits, their analogues and other compounds. The true share with any hit is near 1.5%.
# GLD-1 TGE inh: GLD-1-TGE RNA interaction inhibition (C. elegans); Q17339; purified GLD-1 + fluorescein TGE RNA, fluorescence polarization; inhibition, % at 5.96 µM; 0.44% of 320,000 active; AID 2280;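 active = percent inhibition above a per-plate cutoff, the plate mean of test compounds plus 3 SD, cut at about 30% in these data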;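 also: 0% = DMSO wells with GLD-1 and probe and 100% = wells lacking GLD-1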
# EBV gp42 inh: EBV gp42 inhibition; Q1HVG2; Fluorescence polarization binding assay, mP read-out; inhibition, % (tested at 21.74 µM); 0.42% of 220,000 active; AID 1085; in the data active = inhibition above about 50%
# MCL1 BIM primary: disrupts human MCL1 binding to BIM-BH3 peptide; Q07820; GST-MCL1 / FITC-Bim-BH3 fluorescence polarization; inhibition, % at 10.9 µM; 0.68% of 320,000 active; AID 2057;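 active = inhibition above the mean inhibition of all tested compounds plus 3 SD, set per campaign, cut at about 40% in these data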;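 also: 0% = DMSO wells and 100% = unlabeled Bim-BH3 peptide control; higher means more loss of mP so more displacement of Bim peptide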
# E coli Lon inh: inhibits E. coli Lon protease; inhibition, % at 7.94 µM; P0A9M0; purified E. coli Lon protease, fluorescence polarization; 0.42% of 360,000 active; in the data active = inhibition above about 13%, passing the limit was not always enough;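 also: 0% = enzyme with probe and DMSO and 100% = no enzyme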
# Target sequence (P0A9M0 whole entry, looked up): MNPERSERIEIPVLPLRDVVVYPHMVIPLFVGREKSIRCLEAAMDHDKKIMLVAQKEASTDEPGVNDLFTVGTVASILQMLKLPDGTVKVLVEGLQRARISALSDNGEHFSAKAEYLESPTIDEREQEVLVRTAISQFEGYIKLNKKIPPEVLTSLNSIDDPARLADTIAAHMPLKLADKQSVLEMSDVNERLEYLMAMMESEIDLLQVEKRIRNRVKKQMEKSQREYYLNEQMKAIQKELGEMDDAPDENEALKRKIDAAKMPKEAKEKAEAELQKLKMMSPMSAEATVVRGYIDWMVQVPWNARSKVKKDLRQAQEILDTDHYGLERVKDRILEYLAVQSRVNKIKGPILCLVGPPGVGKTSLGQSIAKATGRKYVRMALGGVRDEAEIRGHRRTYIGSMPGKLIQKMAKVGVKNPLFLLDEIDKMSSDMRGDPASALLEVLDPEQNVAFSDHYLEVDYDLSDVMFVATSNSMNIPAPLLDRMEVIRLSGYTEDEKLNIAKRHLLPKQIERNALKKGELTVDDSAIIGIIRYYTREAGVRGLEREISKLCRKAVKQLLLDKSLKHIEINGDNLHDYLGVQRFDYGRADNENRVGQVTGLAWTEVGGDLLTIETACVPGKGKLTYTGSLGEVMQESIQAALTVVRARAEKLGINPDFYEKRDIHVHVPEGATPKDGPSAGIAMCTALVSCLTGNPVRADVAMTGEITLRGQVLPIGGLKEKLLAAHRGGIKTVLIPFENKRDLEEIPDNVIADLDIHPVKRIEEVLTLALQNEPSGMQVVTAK
# BCLXL inh: Bcl-xL (human) inhibition; GST-Bcl-xL / FITC-Bim BH3 peptide fluorescence polarization; AID 2129; inhibition, % at 10.9 µM; 0.7% of 320,000 active;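 active = inhibition above the mean of all tested compounds plus 3 SD, cutoff set per campaign, cut at about 30% in these data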;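 also: 0% = DMSO wells and 100% = unlabeled Bim-BH3 peptide competitor; inhibitors lower millipolarization by displacing the labeled peptide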
# MEX-5 binding: C. elegans MEX-5 TCR-2 RNA binding activity. MEX-5/FITC-TCR2 RNA binding, fluorescence polarization; active compounds read low. activity score (negative = inhibition of binding), % at 10 µM. 0.38% of 300,000 active. AID 1832;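 active = inhibition past about -25% in most replicates, and total fluorescence under double the plate's negative control median, limit read from the data; inconclusive = replicates evenly split on the limit, or fluorescence at least double controls; inactive = too little inhibition in most replicates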;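 also: 0% = DMSO and -100% = 5 µM competing unlabeled TCR2 RNA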
# Bcl-xL conf: counter-screen for MCL1 inhibitors: confirmation of human Bcl-xL inhibitors | inhibition, % at 10.9 µM | 54% of 1,700 active | shares compounds with MCL1 BIM primary | AID 2166 | GST-Bcl-xL / FITC-Bim BH3 peptide FP binding;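 active = inhibition above a cutoff equal to the mean inhibition of all tested compounds plus 3 SD, cut at about 30% in these data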;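 also: 0% = DMSO wells and 100% = unlabeled Bim BH3 control peptide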
# MCL1 BIM confirm: confirmation of human MCL1 and BIM-BH3 interaction inhibitors; AID 2168; inhibition, % at 10.9 µM; shares compounds with MCL1 BIM primary; GST-MCL1 / FITC-Bim-BH3 fluorescence polarization; 61% of 1,700 active;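 active = inhibition above the average of all tested compounds plus 3 SD, cut at about 40% in these data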;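 also: 0% = DMSO wells and 100% = unlabeled Bim-BH3 control peptide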
# GLD-1 TGE cf: confirmation of C. elegans GLD-1 TGE RNA binding inhibitors; shares compounds with GLD-1 TGE inh; GLD-1/FL-TGE RNA fluorescence polarization, biochemical; inhibition, % at 5.96 µM; 10% of 550 active;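 active = average inhibition across triplicates above the hit cutoff set in the primary screen, cut at about 32% in these data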;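 also: 0% = GLD-1 with RNA probe and DMSO and 100% = wells lacking GLD-1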
# E coli Lon conf: confirmation of E. coli Lon protease inhibitors. shares compounds with E coli Lon inh. purified E. coli Lon, fluorescence polarization. inhibition, % at 7.94 µM. 31% of 1,400 active. AID 602230; in the data active = inhibition above about 16%;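 also: 0% = enzyme with probe and DMSO and 100% = no enzyme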
# Starred values were filed as active, the others as inactive; ? = inconclusive; . = no result given; + = active, no number.
SMILES,GLD-1 TGE inh,EBV gp42 inh,MCL1 BIM primary,E coli Lon inh,BCLXL inh,MEX-5 binding,Bcl-xL conf,MCL1 BIM confirm,E coli Lon conf,others
Cn1c(=O)c(Nc2ccc(O)cc2)c2c3c(cccc31)C(=O)c1ccccc1-2,155*,127*,+,+,164*,-16,163*,+,121*,
CN1C(=O)C(C)(C)c2cc(S(=O)(=O)N3CCC(C(=O)NCc4ccccc4Cl)CC3)ccc21,1,.,10,-4,0,-2,.,.,.,
COCC1CCN(Cc2c(C(=O)N3CCN(C4CCCCC4)CC3)nc3ccccn23)C1 (stereo unspecified),30,.,57*,26*,52*,-19,15,15,-3,
COc1ccc2nc(-c3ccco3)c(-c3ccco3)nc2c1,23,37,88*,19*,49*,-10,76*,126*,-7,
O=C(c1cccc(C(F)(F)F)c1)C1CCCN(C(=O)CCCN2CCCC2=O)C1 (stereo unspecified),10,-18,12,-3,5,-4,.,.,.,
CC(=O)N/N=C/c1cc(C(C)C)cc(/C=N/NC(C)=O)c1O,143*,71*,100*,69*,93*,-3,92*,101*,100*,
O=C1CCc2cc(S(=O)(=O)N3CCN(c4cccc(Cl)c4)CC3)ccc2N1,6,-14,-3,-12,4,2,.,.,.,
O=C1C(C=Nc2ccccc2O)=C(O)c2ccccc21,5,-7,6,-2,8,0,.,.,.,
C=CCOc1ccc(C2OC34CCCCC3C(C#N)(C#N)C2(C#N)C(=N)O4)cc1 (stereo unspecified),75*,-10,115*,31*,104*,-45*,76*,94*,21*,
O=C(O)CN1C(=O)/C(=C\c2cc(Br)ccc2OCc2ccc(Cl)cc2)SC1=S,.,.,.,-4,.,-4,.,.,.,
COc1ccccc1N1CCN(C(=O)c2cc(-c3ccc(F)cc3)[nH]c2C)CC1,.,.,.,6,.,1,.,.,.,
COc1ccccc1CNC(=O)c1sccc1-c1ccccc1,5,.,3,-7,2,4,.,.,.,
CC1CN(C(=S)Nc2ccc(SC(F)F)cc2)CC(C)O1 (stereo unspecified),3,.,6,8,0,2,.,.,.,
Nc1nc2cc(Cl)ccc2cc1C(=O)NCCCc1ccccc1,.,.,.,2,.,.,.,.,.,
COc1ccc(C2=CC(c3sccc3C)n3nnnc3N2)cc1 (stereo unspecified),3,-25,17,0,13,-15,.,.,.,
CN(C(=O)CCNC(=O)N1CC(=O)Nc2ccccc21)C1CCCCC1,6,.,6,-10,2,0,.,.,.,
CCN(CC)C(=O)CSc1nnc2nnc3cc(OC)ccc3n12,120*,124*,148*,132*,138*,-77*,124*,159*,118*,
CN1C(=O)NC(c2ccccc2[N+](=O)[O-])C2=C1CCCC2=O (stereo unspecified),+,.,+,+,+,-80*,154*,177*,+,
CCCCC1OC23CCCCC2C(C#N)(C#N)C1(C#N)C(=N)O3 (stereo unspecified),83*,-9,127*,26*,103*,-8,7,3,4,
COc1ccc2nc(N3CCC(O)CC3)c(C#N)cc2c1,37*,46,38,0,42*,-16,.,.,.,GLD-1 TGE cf=31*
O=C1CC(/C=C/c2ccccn2)=Nc2ccccc2N1,32*,-11,53*,4,56*,0,1,-1,.,GLD-1 TGE cf=0
